Source: PubChem
An excerpt weighted towards active compounds, which were near 4.6% of everything screened.
hcDAF-12 act = activators of H. contortus DAF-12 nuclear receptor. 370,000 compounds, 1.4% hits. HEK293 hcDAF-12 lit1-tk-luc reporter, luminescence; 0% DMSO, 100% Δ7-dafachronic acid. AID 652067. activation, % at 6.8 µM;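 active = activation above the mean of all tested compounds plus 3 SD, cut at about 5.5% in these data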;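 note: 100% = response to 3 µM Δ7-dafachronic acid high control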
Wee1 stabilizer = inhibitors of human Wee1 degradation; P30291; HeLa Luc-Wee1K328M stability, luciferase luminescence; 100% = proteasome inhibitor MG132 effect; reporter increase, % at 5 µM; 220,000 compounds, 1.2% hits;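 active = activation above the mean of all tested compounds plus 3 SD, set per screening run, cut at about 8.8% in these data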;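 note: cells exposed to compound for 20 h before luminescence read; 0% = DMSO alone and 100% = MG132 at 30 µM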
hgDAF-12 ag = activates the H. glycines DAF-12 receptor ligand-binding domain; HEK293 GAL4-hgDAF12 UAS-luciferase reporter, agonist luminescence; normalized to butyrate control; activation, % at 6.8 µM; 370,000 compounds, 1.8% hits;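 active = activation above a cutoff set at the mean of all screened compounds plus 3 SD, cut at about 10% in these data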;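 note: 0% = DMSO wells and 100% = sodium butyrate wells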
DAX1 inh-1 = inhibits human nuclear receptor DAX1; P51843; HEK293 Gal4-DAX1 luciferase reporter, luminescence; inhibition, % at 6.75 µM; 340,000 compounds, 0.99% hits;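 active = inhibition above the mean over all tested compounds plus 3 SD, cut at about 4.2% in these data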;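 note: 0% = DAX1-transfected cells with DMSO and 100% = empty-vector control cells with DMSO; inhibition shows as a rise in luminescence from relieved DAX1 repression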
Target sequence (P51843 207-470 limits assumed): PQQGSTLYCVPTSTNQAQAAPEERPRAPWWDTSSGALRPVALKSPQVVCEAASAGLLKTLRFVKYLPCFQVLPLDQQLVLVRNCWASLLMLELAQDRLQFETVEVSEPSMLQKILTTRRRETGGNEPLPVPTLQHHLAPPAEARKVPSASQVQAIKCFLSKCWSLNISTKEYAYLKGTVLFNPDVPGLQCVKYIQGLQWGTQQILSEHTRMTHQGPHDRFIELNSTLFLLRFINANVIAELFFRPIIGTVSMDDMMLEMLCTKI
ssDAF-12 act = activates DAF-12 receptor from parasite S. stercoralis; activation, % at 6.8 µM; 370,000 compounds, 1% hits; HEK293 ssDAF-12/GRIP1 lit1-tk-luc reporter, luminescence; % of 3 µM dafachronic acid response;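 active = activation above the mean over all tested compounds plus 3 SD, cut at about 0.9% in these data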;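 note: 0% = DMSO-only wells and 100% = 3 µM delta7-dafachronic acid wells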
DAX1 inh-2 = inhibitors of DAX1 repression of SF-1 activated StAR promoter; HEK293T StAR-luciferase reporter, SF-1/DAX-1 repression relief; inhibition, % at 6.8 µM; 370,000 compounds, 1.1% hits;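 active = inhibition above the mean over all tested compounds plus 3 SD, cut at about 3.6% in these data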;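 note: 0% = DAX-1 cells with DMSO and 100% = cells lacking DAX-1 with DMSO; higher inhibition means more luminescence from relief of DAX-1 repression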
* = called active by the depositor; / = not tested or not shown.

SMILES	hcDAF-12 act	Wee1 stabilizer	hgDAF-12 ag	DAX1 inh-1	ssDAF-12 act	DAX1 inh-2
C=CC[C@@H](CC(=O)NCCO)C(=O)NC[C@H](OC(=O)[C@@H](CC=C)Cc1ccc(F)cc1)c1ccccc1	-3	/	-5	-3	-2	-1
Cn1c(=O)oc2cc(S(=O)(=O)N3CCOCC3)ccc21	1	0	-1	0	-1	0
COc1cc(OC)cc(C(=O)N=c2sc3ccccc3n2C)c1	2	2	11*	1	0	2
Cc1c(NC(=O)c2ccc(NS(=O)(=O)c3ccc(F)c(F)c3)cc2)c(=O)n(-c2ccccc2)n1C	-1	/	1	0	-1	3.7*
Cc1cccc(C)c1-n1nnnc1C(c1ccnc2ccccc12)N(C)Cc1ccccc1 (configuration not stated)	-1	/	1	/	-1	1
COc1ccc(OC)c(C(=O)COC(=O)COc2ccccc2F)c1	0	/	-1	0	-1	-1
Cc1ccc(C(=O)Nc2cccc(-c3ccc(N4CCOCC4)nn3)c2)cc1	2	/	5	1	0	4.5*
COc1c(F)cc2[nH]c3c(c2c1F)CCNC3=O	-2	/	2	-1	-2	-1
CCc1ccc(OCc2cnc(Cl)s2)cc1	2	2	-1	4.4*	-2	1
Nc1ccc(-c2cnc(-c3ccc(N)cc3)nc2)cc1	4	0	10*	-3	1	2
C#Cc1ccc(CN2CCC(Oc3cc(C(=O)NC4CC4)ccc3OC)CC2)cc1	-2	/	0	-2	-1	0
Nc1ccn([C@@H]2O[C@H](CNCc3cnc(N4CCOCC4)nc3)[C@@H](O)[C@H]2O)c(=O)n1	0	/	1	1	-1	-1
O=C(CC[C@H]1O[C@@H](n2ccc(=O)[nH]c2=O)[C@H](O)[C@@H]1O)N[C@@H](Cc1ccccc1)C(=O)NCC1CCCO1 (some centres not stated)	0	/	3	/	-1	-1
O=C(CSc1ncnc2c1cnn2-c1ccccc1)NC1CCCC1	5.7*	/	2	1	0	1
O=C1C(=C2SCCCS2)CC/C1=C\c1ccc(F)cc1	4	1	2	-1	-1	1
COc1cc(OCc2ccc(C)cc2)ccc1CNC[C@H]1O[C@@H](n2cnc(C(N)=O)n2)[C@H](O)[C@@H]1O	4	/	4	-1	-1	2
Cc1ccc(Nc2nc(CSc3n[nH]c(N)n3)cs2)cc1	5	-1	12*	0	1	2
N/C(=N\OC(=O)c1cc(Cl)ccc1Cl)c1cccnc1	6.3*	5	2	0	1	0
C/C(=N\NC(=O)c1ccc(CN(C)S(=O)(=O)c2ccc(C)cc2)cc1)c1ccc(OC(F)F)cc1	0	0	2	0	-2	-1
CC1(C(=O)NS(=O)(=O)Cc2ccccc2C(F)(F)F)CCN1C(=O)c1cccc(F)c1 (configuration not stated)	-1	/	0	/	0	0
O=C(Nc1cc(Oc2ccc(Cl)cc2)cc([N+](=O)[O-])c1)c1ccco1	5.6*	-1	-2	-1	-1	0
CCc1nnc(NC(=O)c2ccc(OC)cc2)s1	2	2	11*	2	-1	3
CCn1cc(C(=O)O)c(=O)c2cnc(N3CCN(C(=S)Nc4ccccc4)CC3)nc21	0	2	0	3	-2	0
Cc1nccnc1Sc1ccccc1	1	0	-2	0	2.0*	0
O=C(Nc1cc(Cl)cc(Cl)c1)N[C@@H]1CC[C@@H](CCNS(=O)(=O)c2cccc(F)c2)O[C@@H]1CO	0	/	-1	/	-1	-1
SMILES	hcDAF-12 act	Wee1 stabilizer	hgDAF-12 ag	DAX1 inh-1	ssDAF-12 act	DAX1 inh-2
CC(C)(C)C(C(=O)NCc1ccccc1)N1CCN(CCN2CCOCC2)CC1 (configuration not stated)	-1	/	-2	/	-1	1
COc1ccc(S(=O)(=O)Nc2cc(Cl)ccc2OC)cc1	-1	4	4	-1	2.7*	-2
Cc1ccc2c(=O)n3c(nc2c1)C(Cc1ccc(O)cc1)NC(=O)c1cc2ccccc2cc1-3 (configuration not stated)	-2	/	4	-1	-1	-3
O=C(CNC(=O)c1ccccc1Br)N/N=C/c1cc(Br)ccc1O	-4	-1	-10	0	-1	-1
O=C(NCC(c1ccco1)N1CCCCC1)c1cc2c(s1)CCCC2 (configuration not stated)	-1	/	1	-1	0	4.2*
Cc1ccc(NCc2n[nH]c(=S)n2-c2cccc(Cl)c2)cc1	-1	5	0	4.5*	-1	0
O=C1CCCC2=C1CC(C(=O)OCc1ccccc1)C(=O)N2Cc1ccccc1 (configuration not stated)	1	/	0	-1	-1	0
O=C(O)c1cnc2ccc(Cl)cc2n1	-2	/	-2	0	0	-1
CN1C(C)(C)CC(=NO)CC1(C)C	-1	/	2	2	-1	0
CC(=O)Nc1cc(-c2cccc(F)c2)cn2c(-c3ccc(F)c(Cl)c3)cnc12	0	/	-2	/	-1	4.5*
CCOc1ccc(-c2nc(CSc3nnc(N)s3)cs2)cc1OC	-1	1	5	0	-1	0
CCOc1ccc(/C=C/C(=O)c2ccccc2)cc1	6.2*	6	8	4	0	2
COc1ccc(C2N3CC4(C)CN2CC(C)(C3)C4=O)cc1OC (configuration not stated)	-2	-1	1	5.2*	-1	1
N/C(=N\OC(=O)C1CCCCC1)c1ccncc1	1	-1	1	0	-1	1
COc1ccc(-c2nc3cc(C)c(Br)c(C)n3c2Cc2ccccc2)cc1OC	-1	/	0	/	-1	-1
O=[N+]([O-])c1cccc(COc2ccc(CO)cc2)c1	7.0*	/	19*	/	2.6*	2
CCCC(=O)OC12CCCN(C1)/C(=C/c1cccc(Cl)c1)C2 (configuration not stated)	-2	/	-3	/	-1	-1
CN(C)c1nc(N/N=C/c2c[nH]c3ccccc23)nc(N2CCOCC2)n1	3	-2	-1	3	1.2*	0
C[C@H](CO)N1C[C@H](C)[C@@H](CN(C)C(=O)c2ccncc2)OCc2cnnn2CCCC1=O	-1	/	2	0	-1	1
O=Cc1ccccc1OCc1ccc2c(c1)OCO2	5	/	10	4.5*	0	1
CC1(C)CC(=O)c2sc(NC(=O)C(C)(C)C)nc2C1	2	2	6	0	1.5*	1
CC(=O)Nc1cccc(-c2nnc(-c3ccccc3)o2)c1	0	1	12*	-1	-1	0
CCOc1ncccc1C(=O)OCC(=O)NCCc1ccc(S(N)(=O)=O)cc1	0	/	-2	0	-2	2
CCCn1c(NC(=O)c2ccccc2)nc(Cc2ccccc2)c1-c1ccc(OC)cc1	0	/	0	/	-1	1
O=C1c2ccccc2NC(c2ccccn2)N1c1ccc(Cl)cc1 (configuration not stated)	6.2*	-1	8	2	-1	0
